# This is one part of a sample in which the strongest signals are shown more often than they occur.
# B1: SP15308F-bth-333-19-333 (Bacteroides thetaiotaomicron) (protein)
# chain: SCNNEWESEQYVQMVSFKAPVNAQGVTPIYIRYKPEGKVTYQLPLIVSGSTMNSKDLNVHVGLDLDTLDVLNVEHFGSRKELFFKPLENKYYEFPETVQIPAGECTSLLPIDFALKDLDQVDKWVLPLAIQSNDPSHNYQANPRKFYRRAMLRISPFNDYSGQYSATAYKVYFKGNEKEAIVPEYHTSYVIDDKTIFFYAGLIDIDRLDRKYYKIKFEFTEEKIDLQTRKLKISSDNEDINLVVKGQPSYTVEEEMDATRPYLKHIYVTINNLEYEFTDYTSVPGYPLEYVVKGSLTMERKINTQIPDEDQAIEW
# What was measured:
# Assay in all cases: glycan array binding signal (z-score within array); higher = stronger binding
# Conditions in all cases: glycan notation: IUPAC condensed, linker removed
# Fuc(a1-2)Gal = target: Fuc(a1-2)Gal
# Outline: (§1)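 Arrays were curated from the Consortium for Functional Glycomics database, 3228 in total, and kept only where the protein sequence was available. Binding is expressed as a within-array Z-score. This score was averaged across arrays of the same protein sequence at different concentrations or buffers and across linkers, and negative values can be read as non-binding.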
# [1] = target: Fuc(a1-2)Gal(b1-3)GlcNAc(b1-3)[Fuc(a1-2)Gal(b1-3)GlcNAc(b1-6)]GalNAc
# Outline: as §1
# [2] = target: Fuc(a1-2)Gal(b1-4)GlcNAc(b1-3)Gal(b1-4)GlcNAc(b1-2)Man(a1-3)[Fuc(a1-2)Gal(b1-4)GlcNAc(b1-3)Gal(b1-4)GlcNAc(b1-2)Man(a1-6)]Man(b1-4)GlcNAc(b1-4)GlcNAc
# Outline: as §1
# [3] = target: Fuc(a1-2)[Gal(a1-3)]Gal(b1-4)[Fuc(a1-3)]Glc
# Outline: as §1
# [4] = target: Fuc(a1-3)[Gal(b1-4)]GlcNAc(b1-2)Man(a1-3)[Fuc(a1-3)[Gal(b1-4)]GlcNAc(b1-2)Man(a1-6)]Man(b1-4)GlcNAc(b1-4)[Fuc(a1-6)]GlcNAc
# Outline: as §1
# [5] = target: Fuc(a1-3)[Gal(b1-4)]GlcNAc(b1-6)[Gal(b1-3)GlcNAc(b1-3)]Gal(b1-4)Glc
# Outline: as §1
# [6] = target: Fuc(a1-3)[GalNAc(b1-4)]GlcNAc
# Outline: as §1
# Fuc(a1-4)GlcNAc = target: Fuc(a1-4)GlcNAc
# Outline: as §1
# [7] = target: Gal(a1-3)Gal(b1-3)GlcNAc(b1-2)Man
# Outline: as §1
# [8] = target: Gal(a1-3)Gal(b1-3)GlcNAc(b1-6)GalNAc
# Outline: as §1
# [9] = target: Gal(a1-3)Gal(b1-4)GlcNAc(b1-6)GalNAc
# Outline: as §1
# [10] = target: Gal(a1-4)Gal(b1-3)GlcNAc(b1-2)Man(a1-3)[Gal(a1-4)Gal(b1-3)GlcNAc(b1-2)Man(a1-6)]Man(b1-4)GlcNAc(b1-4)GlcNAc
# Outline: as §1
# [11] = target: Gal(b1-3)GlcNAc(b1-2)[Gal(b1-3)GlcNAc(b1-6)]Man(a1-6)[Gal(b1-3)GlcNAc(b1-2)Man(a1-3)]Man(b1-4)GlcNAc(b1-4)GlcNAc
# Outline: as §1
# Gal(b1-4)GlcNAc(b1-2)Man = target: Gal(b1-4)GlcNAc(b1-2)Man
# Outline: as §1
# [12] = target: Gal(b1-4)GlcNAc(b1-2)Man(a1-6)Man(b1-4)GlcNAc(b1-4)GlcNAc
# Outline: as §1
# [13] = target: Gal(b1-4)GlcNAc(b1-2)Man(a1-6)[Man(a1-3)]Man(b1-4)GlcNAc(b1-4)GlcNAc
# Outline: as §1
# [14] = target: Gal(b1-4)GlcNAc(b1-2)[Gal(b1-4)GlcNAc(b1-6)]Man(a1-6)[GlcNAc(b1-4)][Gal(b1-4)GlcNAc(b1-2)[Gal(b1-4)GlcNAc(b1-4)]Man(a1-3)]Man(b1-4)GlcNAc(b1-4)[Fuc(a1-6)]GlcNAc
# Outline: as §1
# [15] = target: Gal(b1-4)GlcNAc(b1-3)Gal(b1-3)GlcNAc
# Outline: as §1
# [16] = target: Gal(b1-4)GlcNAc(b1-3)Gal(b1-4)GlcNAc(b1-2)[Gal(b1-4)GlcNAc(b1-3)Gal(b1-4)GlcNAc(b1-6)]Man(a1-6)[Gal(b1-4)GlcNAc(b1-3)Gal(b1-4)GlcNAc(b1-2)Man(a1-3)]Man(b1-4)GlcNAc(b1-4)GlcNAc
# Outline: as §1
# [17] = target: Gal(b1-4)GlcNAc(b1-3)Gal(b1-4)GlcNAc(b1-3)Gal(b1-4)GlcNAc(b1-2)Man(a1-3)[Gal(b1-4)GlcNAc(b1-3)Gal(b1-4)GlcNAc(b1-3)Gal(b1-4)GlcNAc(b1-2)Man(a1-6)]Man(b1-4)GlcNAc(b1-4)[Fuc(a1-6)]GlcNAc
# Outline: as §1
# [18] = target: Gal(b1-4)GlcNAc(b1-3)Gal(b1-4)GlcNAc(b1-3)Gal(b1-4)GlcNAc(b1-2)[Gal(b1-4)GlcNAc(b1-3)Gal(b1-4)GlcNAc(b1-3)Gal(b1-4)GlcNAc(b1-6)]Man(a1-6)[Gal(b1-4)GlcNAc(b1-3)Gal(b1-4)GlcNAc(b1-3)Gal(b1-4)GlcNAc(b1-2)Man(a1-3)]Man(b1-4)GlcNAc(b1-4)[Fuc(a1-6)]GlcNAc
# Outline: as §1
# [19] = target: Gal(b1-4)GlcNAc(b1-3)Gal(b1-4)GlcNAc(b1-3)Gal(b1-4)GlcNAc(b1-3)Gal(b1-4)GlcNAc(b1-3)Gal(b1-4)GlcNAc(b1-2)Man(a1-3)[Gal(b1-4)GlcNAc(b1-3)Gal(b1-4)GlcNAc(b1-3)Gal(b1-4)GlcNAc(b1-3)Gal(b1-4)GlcNAc(b1-3)Gal(b1-4)GlcNAc(b1-2)Man(a1-6)]Man(b1-4)GlcNAc(b1-4)GlcNAc
# Outline: as §1
# [20] = target: Gal(b1-4)GlcNAc(b1-3)Gal(b1-4)GlcNAc(b1-6)[Gal(b1-3)]GalNAc
# Outline: as §1
# [21] = target: Gal(b1-4)GlcNAc(b1-3)Gal(b1-4)[Fuc(a1-3)]GlcNAc(b1-3)Gal(b1-4)[Fuc(a1-3)]GlcNAc
# Outline: as §1
# [22] = target: Gal(b1-4)GlcNAc(b1-3)[Fuc(a1-3)GlcNAc(b1-6)]Gal(b1-4)Glc
# Outline: as §1
# Gal(b1-6)Gal = target: Gal(b1-6)Gal
# Outline: as §1
# [23] = target: GalNAc(b1-4)GlcNAc(b1-2)Man(a1-3)[GalNAc(b1-4)GlcNAc(b1-2)Man(a1-6)]Man(b1-4)GlcNAc(b1-4)GlcNAc
# Outline: as §1
# GalNAc(b1-6)GalNAc = target: GalNAc(b1-6)GalNAc
# Outline: as §1
# [24] = target: Glc(a1-6)Glc(a1-6)Glc(a1-6)Glc
# Outline: as §1
# [25] = target: GlcNAc(a1-4)Gal(b1-4)GlcNAc(b1-3)Gal(b1-4)[Fuc(a1-3)]GlcNAc(b1-3)Gal(b1-4)[Fuc(a1-3)]GlcNAc
# Outline: as §1
# [26] = target: GlcNAc(b1-2)[GlcNAc(b1-4)]Man(a1-3)[GlcNAc(b1-4)][GlcNAc(b1-2)[GlcNAc(b1-6)]Man(a1-6)]Man(b1-4)GlcNAc(b1-4)GlcNAc
# Outline: as §1
# [27] = target: GlcNAc(b1-2)[GlcNAc(b1-6)]Man(a1-6)[GlcNAc(b1-2)Man(a1-3)]Man(b1-4)GlcNAc(b1-4)GlcNAc
# Outline: as §1
# [28] = target: GlcNAc(b1-3)Gal(b1-4)GlcNAc
# Outline: as §1
# [29] = target: GlcNAc(b1-3)Gal(b1-4)GlcNAc(b1-2)[GlcNAc(b1-3)Gal(b1-4)GlcNAc(b1-6)]Man(a1-6)[GlcNAc(b1-3)Gal(b1-4)GlcNAc(b1-2)Man(a1-3)]Man(b1-4)GlcNAc(b1-4)GlcNAc
# Outline: as §1
# [30] = target: GlcNAc(b1-3)Gal(b1-4)GlcNAc(b1-3)Gal(b1-4)GlcNAc(b1-3)Gal(b1-4)GlcNAc(b1-3)Gal(b1-4)GlcNAc(b1-2)Man(a1-3)[GlcNAc(b1-3)Gal(b1-4)GlcNAc(b1-3)Gal(b1-4)GlcNAc(b1-3)Gal(b1-4)GlcNAc(b1-3)Gal(b1-4)GlcNAc(b1-2)Man(a1-6)]Man(b1-4)GlcNAc(b1-4)[Fuc(a1-6)]GlcNAc
# Outline: as §1
# [31] = target: GlcNAc(b1-4)[GlcNAc(b1-6)]GalNAc
# Outline: as §1
# [32] = target: Man(a1-2)Man(a1-3)[Man(a1-2)Man(a1-6)]Man(a1-6)[Man(a1-2)Man(a1-2)Man(a1-3)]Man(b1-4)GlcNAc(b1-4)GlcNAc
# Outline: as §1
# Man(a1-3)[Man(a1-6)]Man = target: Man(a1-3)[Man(a1-6)]Man
# Outline: as §1
# [33] = target: Man(a1-3)[Man(a1-6)]Man(a1-6)[Man(a1-2)Man(a1-3)]Man(b1-4)GlcNAc(b1-4)GlcNAc
# Outline: as §1
# [34] = target: Neu5Ac(a2-3)Gal(b1-3)GalNAc
# Outline: as §1
# [35] = target: Neu5Ac(a2-3)Gal(b1-3)GlcNAc(b1-2)Man
# Outline: as §1
# [36] = target: Neu5Ac(a2-3)Gal(b1-4)GlcNAc6S
# Outline: as §1
# [37] = target: Neu5Ac(a2-3)Gal(b1-4)[Fuc(a1-3)]GlcNAc(b1-3)GalNAc
# Outline: as §1
# [38] = target: Neu5Ac(a2-6)Gal(b1-4)GlcNAc(b1-2)[Neu5Ac(a2-6)Gal(b1-4)GlcNAc(b1-6)]Man(a1-6)[Neu5Ac(a2-6)Gal(b1-4)GlcNAc(b1-2)Man(a1-3)][GlcNAc(b1-4)]Man(b1-4)GlcNAc(b1-4)GlcNAc
# Outline: as §1
# [39] = target: Neu5Ac(a2-6)Gal(b1-4)GlcNAc(b1-3)Gal(b1-4)GlcNAc(b1-2)Man(a1-3)[Neu5Ac(a2-6)Gal(b1-4)GlcNAc(b1-3)Gal(b1-4)GlcNAc(b1-2)Man(a1-6)]GalNAc
# Outline: as §1
# [40] = target: Neu5Ac(a2-6)Gal(b1-4)GlcNAc(b1-3)Gal(b1-4)GlcNAc(b1-3)Gal(b1-4)GlcNAc(b1-2)Man(a1-3)[Neu5Ac(a2-6)Gal(b1-4)GlcNAc(b1-3)Gal(b1-4)GlcNAc(b1-3)Gal(b1-4)GlcNAc(b1-2)Man(a1-6)]GalNAc
# Outline: as §1
# [41] = target: Neu5Ac(a2-6)Gal(b1-4)GlcNAc(b1-6)[Gal(b1-3)GlcNAc(b1-3)]Gal(b1-4)Glc
# Outline: as §1
# [42] = target: Neu5Ac(a2-6)Gal(b1-4)GlcNAc(b1-6)[Gal(b1-3)]GalNAc
# Outline: as §1
# [43] = target: Neu5Gc(a2-3)Gal(b1-3)[Fuc(a1-4)]GlcNAc
# Outline: as §1
binder,measurement,setting,value
B1,glycan array binding signal (z-score),Fuc(a1-2)Gal,-0.518
same,glycan array binding signal (z-score),[1],0.606
same,glycan array binding signal (z-score),[2],3.55
same,glycan array binding signal (z-score),[3],-0.455
same,glycan array binding signal (z-score),[4],-0.717
same,glycan array binding signal (z-score),[5],0.652
same,glycan array binding signal (z-score),[6],6.34
same,glycan array binding signal (z-score),Fuc(a1-4)GlcNAc,7.35
same,glycan array binding signal (z-score),[7],0.13
same,glycan array binding signal (z-score),[8],-1.04
same,glycan array binding signal (z-score),[9],-0.976
same,glycan array binding signal (z-score),[10],-1.15
same,glycan array binding signal (z-score),[11],0.375
same,glycan array binding signal (z-score),Gal(b1-4)GlcNAc(b1-2)Man,2.88
same,glycan array binding signal (z-score),[12],-1.02
same,glycan array binding signal (z-score),[13],-0.531
same,glycan array binding signal (z-score),[14],0.062
same,glycan array binding signal (z-score),[15],-0.026
same,glycan array binding signal (z-score),[16],-0.769
same,glycan array binding signal (z-score),[17],1.45
same,glycan array binding signal (z-score),[18],0.279
same,glycan array binding signal (z-score),[19],3.23
same,glycan array binding signal (z-score),[20],-0.045
same,glycan array binding signal (z-score),[21],0.753
same,glycan array binding signal (z-score),[22],-0.005
same,glycan array binding signal (z-score),Gal(b1-6)Gal,-0.244
same,glycan array binding signal (z-score),[23],1.38
same,glycan array binding signal (z-score),GalNAc(b1-6)GalNAc,2.02
same,glycan array binding signal (z-score),[24],-0.539
same,glycan array binding signal (z-score),[25],2.63
same,glycan array binding signal (z-score),[26],-1.46
same,glycan array binding signal (z-score),[27],-0.327
same,glycan array binding signal (z-score),[28],-0.835
same,glycan array binding signal (z-score),[29],2.85
same,glycan array binding signal (z-score),[30],2.43
same,glycan array binding signal (z-score),[31],0.249
same,glycan array binding signal (z-score),[32],-0.143
same,glycan array binding signal (z-score),Man(a1-3)[Man(a1-6)]Man,-0.694
same,glycan array binding signal (z-score),[33],-0.363
same,glycan array binding signal (z-score),[34],1.83
same,glycan array binding signal (z-score),[35],1.15
same,glycan array binding signal (z-score),[36],1.4
same,glycan array binding signal (z-score),[37],3.76
same,glycan array binding signal (z-score),[38],0.627
same,glycan array binding signal (z-score),[39],3.27
same,glycan array binding signal (z-score),[40],2.6
same,glycan array binding signal (z-score),[41],-0.927
same,glycan array binding signal (z-score),[42],-0.014
same,glycan array binding signal (z-score),[43],0.217

# Reference: the supplement of paper PMC8728848
